Test results from PubChem BioAssay (NCATS).
Inconclusive results are not listed. Active and inactive are the calls of the source. Calls come from the whole dose curve; as a rule, active = well fitted inhibition curve with a large enough effect; inconclusive = small, poorly fitted or top-dose-only effect; inactive = flat fitted curve, though single readings scatter.

Target: Ubiquitin carboxyl-terminal hydrolase 1 (Homo sapiens) (UniProt O94782)
Experiment: Inhibitors of USP1/UAF1: Pilot qHTS (AID 504865); note: nearly all actives have a fitted effect of over 35% in size;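 for activity change, negative = inhibition: rhodamine fluorescence freed from ubiquitin-rhodamine substrate followed over time; top concentration of the series differs between compounds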
Conditions: purified USP1/UAF1, Ub-rhodamine cleavage fluorescence; series mostly up to 114 µM; activity change, negative = inhibition: at the top concentration
Method in brief: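 Kinetic fluorescence assay: 1nM USP1/UAF1, 15 min compound preincubation, then 150nM Ub-Rho; 480/540 nm.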
% is set by controls: 0 for no effect and ±100 for the full control effect; potency is the fitted concentration of half-maximal effect.

Chain of Ubiquitin carboxyl-terminal hydrolase 1 (Homo sapiens) (O94782 whole entry, looked up): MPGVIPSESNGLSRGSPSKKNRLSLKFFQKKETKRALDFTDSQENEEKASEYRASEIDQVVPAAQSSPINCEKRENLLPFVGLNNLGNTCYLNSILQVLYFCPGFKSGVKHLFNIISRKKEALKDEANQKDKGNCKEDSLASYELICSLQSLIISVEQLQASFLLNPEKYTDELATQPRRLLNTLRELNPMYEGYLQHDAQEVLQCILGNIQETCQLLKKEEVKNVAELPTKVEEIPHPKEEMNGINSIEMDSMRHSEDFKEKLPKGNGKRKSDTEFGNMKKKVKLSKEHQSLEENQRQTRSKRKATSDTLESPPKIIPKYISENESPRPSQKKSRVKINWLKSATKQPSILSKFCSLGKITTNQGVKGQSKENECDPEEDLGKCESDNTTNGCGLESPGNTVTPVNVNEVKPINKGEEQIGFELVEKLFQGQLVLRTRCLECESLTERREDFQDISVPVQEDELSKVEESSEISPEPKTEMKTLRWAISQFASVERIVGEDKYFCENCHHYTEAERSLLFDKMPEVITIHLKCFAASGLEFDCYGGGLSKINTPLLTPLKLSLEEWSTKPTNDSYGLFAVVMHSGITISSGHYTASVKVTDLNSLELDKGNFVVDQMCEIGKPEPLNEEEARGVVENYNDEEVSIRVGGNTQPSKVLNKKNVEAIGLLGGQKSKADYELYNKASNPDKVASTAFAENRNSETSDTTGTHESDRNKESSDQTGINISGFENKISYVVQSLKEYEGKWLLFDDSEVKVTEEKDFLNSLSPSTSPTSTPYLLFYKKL

**Q.** How did the “activity change, negative = inhibition” value turn out when `Cc1cc(C(=O)NCCc2ccc(S(=O)(=O)NC(=O)NN3CCCCCC3)cc2)no1` was run?
**A.** The value was -7.9% (inactive).

**Q.** Which “activity change, negative = inhibition” value does the source give for `COC(=O)[C@@H](N)CS` here?
**A.** Its value is 4.74% (inactive).

**Q.** `O=C(O)c1ccc(NC(=O)[C@H](Cc2ccc(O)cc2)NC(=O)c2ccccc2)cc1` was tested. Which “activity change, negative = inhibition” value did it give?
**A.** Its value is 2.73% (inactive).

**Q.** For `CC(CN(C)C)CN1c2ccccc2Sc2ccc(C(F)(F)F)cc21` (stereo not drawn), which “activity change, negative = inhibition” value is on record?
**A.** The value was -9.53% (inactive).

**Q.** With `CCCOc1cc(N)ccc1C(=O)OCCN(CC)CC` as the molecule, how does the “activity change, negative = inhibition” value read?
**A.** Its value is 17.3% [at 54.9 µM] (inactive).

**Q.** How did the Potency turn out when `CCCCCc1ccc(C)cc1O` was run?
**A.** The Potency was 35.5 µM (active).

**Q.** With `Cc1ccccn1` as the molecule, how does the “activity change, negative = inhibition” value read?
**A.** Its value is -2.33% (inactive).

**Q.** Which “activity change, negative = inhibition” value does the source give for `OCCCNc1ccccc1` here?
**A.** The value was -3.21% (inactive).

**Q.** Which “activity change, negative = inhibition” value does the source give for `NC(=O)CC[C@@H]1NC(=O)[C@H](Cc2ccccc2)NC(=O)[C@H](Cc2ccc(O)cc2)NC(=O)[C@@H](N)CSSC[C@@H](C(=O)N2CCC[C@H]2C(=O)N[C@@H](CCCN=C(N)N)C(=O)NCC(N)=O)NC(=O)[C@H](CC(N)=O)NC1=O` here?
**A.** Its value is -5.64% (inactive).

**Q.** Which “activity change, negative = inhibition” value does the source give for `CN[C@@H]1[C@H](O[C@H]2[C@H](O[C@H]3[C@H](O)[C@@H](O)[C@H](N=C(N)N)[C@@H](O)[C@@H]3N=C(N)N)O[C@@H](C)[C@]2(O)C=O)O[C@@H](CO)[C@H](O)[C@H]1O` here?
**A.** Its value is -3.87% (inactive).

**Q.** With `CC[C@H]1OC(=O)[C@H](C)[C@@H](O[C@H]2C[C@@](C)(OC)[C@@H](O)[C@H](C)O2)C(C)[C@@H](O[C@@H]2O[C@H](C)C[C@H](N(C)C)[C@@H]2O)[C@](C)(OC)C[C@@H](C)C(=O)[C@H](C)[C@@H](O)[C@]1(C)O` (stereo partly drawn) as the molecule, how does the “activity change, negative = inhibition” value read?
**A.** The value was -1.01% (inactive).

**Q.** For `CCCc1nc(C(C)(C)O)c(C(=O)OCc2oc(=O)oc2C)n1Cc1ccc(-c2ccccc2-c2nn[nH]n2)cc1`, which “activity change, negative = inhibition” value is on record?
**A.** The value was -12.5% (inactive).

**Q.** Which “activity change, negative = inhibition” value does the source give for `FC(F)(F)C(F)(F)C(F)(F)C(F)(F)C(F)(F)C(F)(F)F` here?
**A.** Its value is -6.87% (inactive).

**Q.** For `FC(F)(F)COCC(F)(F)F`, which “activity change, negative = inhibition” value is on record?
**A.** Its value is -3.73% (inactive).

**Q.** For `CC(=O)N=c1sc(S(N)(=O)=O)nn1C`, which “activity change, negative = inhibition” value is on record?
**A.** Its value is -0.983% [at 54.9 µM] (inactive).

**Q.** How did the “activity change, negative = inhibition” value turn out when `CCCCCCCCCCCCOCCCN` was run?
**A.** Its value is -8.37% (inactive).

**Q.** `C=CCOc1ccc(CC(=O)O)cc1Cl` was tested. Which “activity change, negative = inhibition” value did it give?
**A.** Its value is -5.02% (inactive).

**Q.** With `Cc1ccc(C(C)(C)c2ccc(C)cc2)cc1` as the molecule, how does the “activity change, negative = inhibition” value read?
**A.** The value was -9.44% (inactive).
